Test results as given in PubChem BioAssay (Tox21).
Records with an inconclusive call do not appear. Calls of active or inactive are those of the source. Unless noted, calls follow the shape of the dose curve; as a rule, active = well fitted curve in the direction sought with a large enough effect in the repeat runs; inconclusive = weak or mixed curves; inactive = no such curve, though single readings can be large; an effect the other way counts as inactive or inconclusive. Non-standard residues stand in square brackets, D forms with d. Residues, ends and D or L forms follow the SMILES beside them. *: point of attachment. Sta = CC(C)C[C@H](N)[C@@H](O)CC(=O)O; Isovaleryl = CC(C)CC(=O)*

Assays:
[1] = qHTS assay to identify small molecule agonists or antagonists of the thyroid stimulating hormone receptor (TSHR) signaling pathway - wild type cell line counter screen (AID 1259384; calls by dose curve)
Method in brief: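 Wild-type HEK293 cells were plated 18 h at 37 C/5% CO2, pin-dosed with compound plus Ro20-1724 medium, held 30 min at room temperature, then given cAMP-d2 and anti-cAMP-cryptate; fluorescence was read after 1 h. Fifteen concentrations, triplicate.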

[2] = target: Thyrotropin receptor (Homo sapiens) (UniProt P16473); experiment: qHTS assay to identify small molecule antagonists of the thyroid stimulating hormone receptor (TSHR) signaling pathway (AID 1259385; calls by dose curve; also: nearly all actives have a fitted effect of over 20% in size)
Method in brief: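 TSHR-HEK293 cells were plated and held 18 h at 37C/5% CO2, then given compound plus Ro20-1724 and stimulated with TSH at 1.5 ng/mL final. After 30 min at room temperature, cAMP was detected with cAMP-d2/anti-cAMP-cryptate (1 h) by fluorescence.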

[3] = qHTS assay to identify small molecule agonists of the estrogen receptor alpha (ER-alpha) signaling pathway in the presence of an antagonist - cell viability counter screen (AID 1259386);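 also: series mostly up to about 92 µM; cells exposed to compounds for 22 h at 37 °C before the viability read; nearly all actives have a fitted effect of over 30% in size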
Method in brief: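 The test measures whether compounds kill ER-alpha reporter cells (VM7Luc4E2) under antagonist co-treatment (ICI-182,780, 10.0nM). Fluorescence from CellTiter-Fluor is read after a 22hr exposure.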

[4] = target: Progesterone receptor (Homo sapiens) (UniProt P06401); experiment: qHTS assay to identify small molecule agonists of the progesterone receptor (PR) signaling pathway (AID 1346784; calls by dose curve; also: nearly all actives have a fitted effect of over 30% in size)
Method in brief: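 Fluorescence from LiveBLAzer B/G FRET substrate cleavage (2 hr, RT) reported PR activation in PR-UAS-bla HEK 293T cells treated 16 hr at 37C/5% CO2 with compounds; medium contained 2% charcoal-stripped FBS.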

[5] = qHTS assay to identify small molecule antagonists of the progesterone receptor (PR) signaling pathway - cell viability counter screen (AID 1346798); also: series mostly up to about 92 µM; nearly all actives have a fitted effect of over 50% in size
Method in brief: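 CellTiter-Glo luminescence; PR-UAS-bla HEK293T, 3,000 cells/well; compound + R5020, 16 hr, 37C/5% CO2; 30 min RT before read.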

[6] = qHTS assay to identify small molecule agonists of the progesterone receptor (PR) signaling pathway - cell viability counter screen (AID 1346799; calls by dose curve; also: nearly all actives have a fitted effect of over 45% in size)
Method in brief: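 In parallel with the beta-lactamase readout, cytotoxicity toward PR-UAS-bla HEK293T cells was measured by CellTiter-Glo luminescence following 16 hr compound incubation in 2% charcoal-stripped FBS medium.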

[7] = qHTS assay to identify small molecule antagonists of the TGF-beta/Smad signaling pathway - cell viability counter screen (AID 1346824); also: nearly all actives have a fitted effect of over 50% in size
Method in brief: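 SBE-bla HEK 293T cells were plated overnight at 37 C, then given compounds in DMSO plus TGF-beta1 (added as 0.25 ng/mL solution) for 5 hr. After the bla read, CellTiter-Glo was added to the same wells and luminescence read after 30 min at room temperature.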

[8] = qHTS assay to identify small molecule agonists of the TGF-beta/Smad signaling pathway - cell viability counter screen (AID 1346829); also: top concentration of the series differs between compounds; nearly all actives have a fitted effect of over 45% in size
Method in brief: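 Compound-treated SBE-bla HEK 293T cells (5 hr, 37 C) were assessed for viability with CellTiter-Glo in parallel with the reporter read.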

[9] = target: Progesterone receptor (Homo sapiens) (UniProt P06401); experiment: qHTS assay to identify small molecule antagonists of the progesterone receptor (PR) signaling pathway (AID 1346795; active = well fitted inhibition curve with a large enough effect in the signal ratio in the repeat runs, not every such curve was filed as active; the % refers to the signal ratio)
Method in brief: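 Fluorescence intensity measured 2 hr after adding beta-lactamase FRET substrate to PR-UAS-bla HEK293T cells that had been co-treated 16 hr with compound and 1 nM R5020 (final concentration) in 2% charcoal-stripped FBS.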
% is scaled to controls: 0 for no effect and ±100 for the full control effect.

Progesterone receptor (Homo sapiens), sequence (P06401 whole entry, looked up): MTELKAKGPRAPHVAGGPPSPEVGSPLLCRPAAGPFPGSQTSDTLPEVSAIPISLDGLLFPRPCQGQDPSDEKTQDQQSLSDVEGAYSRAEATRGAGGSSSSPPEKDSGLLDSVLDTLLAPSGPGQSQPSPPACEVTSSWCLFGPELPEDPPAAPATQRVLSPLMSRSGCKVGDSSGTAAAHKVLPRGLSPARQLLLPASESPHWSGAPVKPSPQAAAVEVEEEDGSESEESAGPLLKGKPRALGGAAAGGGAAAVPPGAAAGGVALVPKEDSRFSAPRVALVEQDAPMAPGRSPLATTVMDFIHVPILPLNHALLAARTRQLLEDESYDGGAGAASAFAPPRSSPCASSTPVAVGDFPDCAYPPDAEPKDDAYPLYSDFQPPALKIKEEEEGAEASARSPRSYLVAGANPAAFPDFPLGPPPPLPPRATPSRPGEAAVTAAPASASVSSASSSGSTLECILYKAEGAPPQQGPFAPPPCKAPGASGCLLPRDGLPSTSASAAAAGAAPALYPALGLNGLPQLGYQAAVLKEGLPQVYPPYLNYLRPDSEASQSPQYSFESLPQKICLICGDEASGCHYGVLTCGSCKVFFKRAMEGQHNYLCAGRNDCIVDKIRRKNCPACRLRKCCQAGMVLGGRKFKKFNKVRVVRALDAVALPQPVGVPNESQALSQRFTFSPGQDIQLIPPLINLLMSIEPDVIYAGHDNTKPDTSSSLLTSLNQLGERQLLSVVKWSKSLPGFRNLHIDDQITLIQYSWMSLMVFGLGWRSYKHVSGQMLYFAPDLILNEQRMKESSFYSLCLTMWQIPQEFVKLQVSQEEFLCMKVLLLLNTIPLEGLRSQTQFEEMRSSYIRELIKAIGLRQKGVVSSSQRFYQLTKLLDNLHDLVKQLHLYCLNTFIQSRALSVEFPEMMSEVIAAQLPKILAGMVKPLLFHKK
Thyrotropin receptor (Homo sapiens), sequence (P16473 whole entry, looked up): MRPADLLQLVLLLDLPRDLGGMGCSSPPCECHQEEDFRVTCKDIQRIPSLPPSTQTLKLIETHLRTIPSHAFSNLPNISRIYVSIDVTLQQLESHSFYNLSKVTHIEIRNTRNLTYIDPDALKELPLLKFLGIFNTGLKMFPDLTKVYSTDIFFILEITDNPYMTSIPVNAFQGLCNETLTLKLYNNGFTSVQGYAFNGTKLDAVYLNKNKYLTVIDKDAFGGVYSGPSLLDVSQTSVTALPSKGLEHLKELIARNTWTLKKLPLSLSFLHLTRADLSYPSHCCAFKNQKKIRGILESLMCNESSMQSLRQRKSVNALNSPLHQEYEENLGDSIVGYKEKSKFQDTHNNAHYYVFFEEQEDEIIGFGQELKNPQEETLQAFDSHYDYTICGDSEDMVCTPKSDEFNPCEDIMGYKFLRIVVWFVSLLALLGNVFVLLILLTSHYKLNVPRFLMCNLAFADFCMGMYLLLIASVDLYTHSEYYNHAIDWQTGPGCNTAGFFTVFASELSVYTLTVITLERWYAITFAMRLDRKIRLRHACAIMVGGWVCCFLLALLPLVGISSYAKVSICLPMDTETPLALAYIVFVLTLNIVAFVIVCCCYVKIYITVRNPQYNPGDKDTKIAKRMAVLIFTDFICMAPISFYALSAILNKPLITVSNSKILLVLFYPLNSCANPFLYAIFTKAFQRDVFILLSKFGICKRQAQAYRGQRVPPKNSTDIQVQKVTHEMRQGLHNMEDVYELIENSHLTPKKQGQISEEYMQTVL

CCCCCCCCCCCCCCCC/C=C/C1CC(=O)OC1=O (stereo not drawn)
inactive: outcome [1] | outcome [2] | outcome [3] | Potency [4] | outcome [5] | Potency [6] | outcome [7] | outcome [8]

Cc1ccc(O)c(C(=O)c2ccccc2)c1
inactive: outcome [1] | outcome [3] | Potency [4] | Potency [9] | outcome [5] | Potency [6] | outcome [7] | outcome [8]

CC1(C)C(=O)C(C)(C)C1=O
inactive: outcome [3] | Potency [4] | Potency [9] | outcome [5] | Potency [6] | outcome [7] | outcome [8]

COc1cc(NS(=O)(=O)c2ccc(N)cc2)ncn1
inactive: outcome [1] | outcome [3] | Potency [4] | Potency [9] | outcome [5] | Potency [6] | outcome [7]

CCCC[O][Al]([O]CCCC)[O]CCCC
inactive: outcome [1] | outcome [3] | Potency [4] | Potency [9] | outcome [5] | Potency [6] | outcome [7] | outcome [8]

CCCCCCCCOCCC#N
inactive: outcome [1] | outcome [3] | Potency [4] | Potency [9] | Potency [6] | outcome [7] | outcome [8]

O=C(c1ccccc1)c1cccc(O)c1
inactive: outcome [1] | outcome [2] | outcome [3] | Potency [4] | Potency [6] | outcome [7] | outcome [8]

O=C1CC2(CCCC2)CC(=O)N1CCNCC1COc2ccccc2O1 (stereo not drawn)
inactive: outcome [1] | outcome [3] | Potency [4] | Potency [9] | outcome [5] | outcome [7] | outcome [8]

C[C@H]1COc2c(C3(N)CC3)c(F)cc3c(=O)c(C(=O)O)cn1c23
inactive: outcome [1] | outcome [3] | Potency [4] | Potency [9] | outcome [5] | Potency [6] | outcome [7] | outcome [8]

CCCOc1ccc(C(=O)OCCN(CC)CC)cc1N
inactive: outcome [1] | outcome [3] | Potency [4] | Potency [9] | outcome [5] | outcome [7]

COC(=O)C(c1ccccc1Cl)N1CCc2sccc2C1 (stereo not drawn)
inactive: outcome [1] | outcome [2] | outcome [3] | Potency [4] | outcome [5] | Potency [6] | outcome [7] | outcome [8]

Cc1nnc(C(=O)NC(C)(C)c2nc(C(=O)NCc3ccc(F)cc3)c(O)c(=O)n2C)o1
inactive: outcome [1] | outcome [3] | Potency [4] | outcome [5] | Potency [6] | outcome [7]

CC(C)(C)OC=O
inactive: outcome [1] | outcome [2] | outcome [3] | Potency [4] | Potency [6] | outcome [7]

CC(C)OCCO
inactive: outcome [1] | outcome [3] | Potency [9] | outcome [5] | outcome [7] | outcome [8]

CC(C)OC(=O)C(C(=O)OC(C)C)=C1SC=CS1
inactive: outcome [1] | outcome [2] | outcome [3] | Potency [4] | outcome [7] | outcome [8]

COc1ccc(Cl)cc1C
inactive: outcome [3] | Potency [4] | Potency [9] | Potency [6] | outcome [7] | outcome [8]

CCO/C=C1\N=C(c2ccccc2)OC1=O
inactive: outcome [1] | outcome [3] | Potency [4] | Potency [9] | outcome [5] | Potency [6] | outcome [7] | outcome [8]

CC(=O)c1c(C)cc(C(C)(C)C)cc1C
inactive: outcome [3] | Potency [4] | Potency [9] | outcome [5] | Potency [6] | outcome [7] | outcome [8]

N=C(N)N1CCc2ccccc2C1
inactive: cAMP activity change [1] 4.39% [at 8.39 µM] | activity change, negative = inhibition [2] 0.0098% [at 8.39 µM] | activity change, negative = cytotoxicity [3] -0.402% [at 8.39 µM] | activity change, negative = inhibition [9] 5.13% [at 8.39 µM] | activity change, negative = cytotoxicity [5] 3.01% [at 8.39 µM] | activity change, negative = cytotoxicity [6] 0.346% [at 8.39 µM] | viability change, negative = cytotoxic [7] -7.19% [at 6.97 µM]

CC(C)CC(=O)N[C@H](C(=O)N[C@H](C(=O)N[C@@H](CC(C)C)[C@@H](O)CC(=O)N[C@@H](C)C(=O)N[C@@H](CC(C)C)[C@@H](O)CC(=O)O)C(C)C)C(C)C (Isovaleryl-VV[Sta]A[Sta]-OH)
inactive: outcome [1] | outcome [2] | outcome [3] | outcome [5] | Potency [6] | outcome [7]

C=CC(=O)OCCOCCOCC
inactive: outcome [3] | Potency [4] | outcome [5] | Potency [6] | outcome [7] | outcome [8]

O=c1c(O)c(O)c1=O
inactive: outcome [1] | outcome [3] | Potency [9] | outcome [5] | Potency [6] | outcome [7] | outcome [8]

CC(C)(Sc1cc(C(C)(C)C)c(O)c(C(C)(C)C)c1)Sc1cc(C(C)(C)C)c(O)c(C(C)(C)C)c1
inactive: outcome [1] | outcome [2] | outcome [3] | Potency [4] | Potency [9] | outcome [7] | outcome [8]

COC(C)(C)CC(C)=O
inactive: outcome [3] | Potency [4] | Potency [9] | outcome [5] | outcome [7] | outcome [8]

CNC(=O)c1c(I)c(NC(C)=O)c(I)c(C(=O)O)c1I
inactive: outcome [3] | Potency [4] | Potency [9] | outcome [5] | Potency [6] | outcome [7] | outcome [8]

CCCCCC(=O)CC
inactive: outcome [1] | outcome [2] | outcome [3] | outcome [5] | outcome [7] | outcome [8]

CC(C)C(C)C
inactive: outcome [1] | outcome [3] | Potency [4] | Potency [9] | outcome [5] | Potency [6] | outcome [7] | outcome [8]

CCOCCOCCOC(C)=O
inactive: outcome [1] | outcome [3] | Potency [4] | Potency [9] | outcome [5] | Potency [6] | outcome [7] | outcome [8]

COC(=O)c1ccccc1Cl
inactive: outcome [3] | Potency [9] | outcome [7] | outcome [8]
